Test results taken from ChEMBL document CHEMBL1961873, “Compounds: GSK PKIS; Assays: Nanosyn kinase panel” (2012).

What was measured:
[1] = target: Mitogen-activated protein kinase kinase kinase kinase 4 (Homo sapiens) (UniProt O95819); conditions: at 1 µM;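 further: reported figure is an averaged inhibition value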
[2] = target: Dual specificity mitogen-activated protein kinase kinase 1 (Homo sapiens) (UniProt Q02750); conditions: at 0.1 µM
[3] = target: Dual specificity mitogen-activated protein kinase kinase 1 (Homo sapiens) (UniProt Q02750); conditions: at 1 µM
[4] = target: Misshapen-like kinase 1 (Homo sapiens) (UniProt Q8N4C8); conditions: at 0.1 µM
Chain of Misshapen-like kinase 1 (Homo sapiens) (Q8N4C8 whole entry, looked up): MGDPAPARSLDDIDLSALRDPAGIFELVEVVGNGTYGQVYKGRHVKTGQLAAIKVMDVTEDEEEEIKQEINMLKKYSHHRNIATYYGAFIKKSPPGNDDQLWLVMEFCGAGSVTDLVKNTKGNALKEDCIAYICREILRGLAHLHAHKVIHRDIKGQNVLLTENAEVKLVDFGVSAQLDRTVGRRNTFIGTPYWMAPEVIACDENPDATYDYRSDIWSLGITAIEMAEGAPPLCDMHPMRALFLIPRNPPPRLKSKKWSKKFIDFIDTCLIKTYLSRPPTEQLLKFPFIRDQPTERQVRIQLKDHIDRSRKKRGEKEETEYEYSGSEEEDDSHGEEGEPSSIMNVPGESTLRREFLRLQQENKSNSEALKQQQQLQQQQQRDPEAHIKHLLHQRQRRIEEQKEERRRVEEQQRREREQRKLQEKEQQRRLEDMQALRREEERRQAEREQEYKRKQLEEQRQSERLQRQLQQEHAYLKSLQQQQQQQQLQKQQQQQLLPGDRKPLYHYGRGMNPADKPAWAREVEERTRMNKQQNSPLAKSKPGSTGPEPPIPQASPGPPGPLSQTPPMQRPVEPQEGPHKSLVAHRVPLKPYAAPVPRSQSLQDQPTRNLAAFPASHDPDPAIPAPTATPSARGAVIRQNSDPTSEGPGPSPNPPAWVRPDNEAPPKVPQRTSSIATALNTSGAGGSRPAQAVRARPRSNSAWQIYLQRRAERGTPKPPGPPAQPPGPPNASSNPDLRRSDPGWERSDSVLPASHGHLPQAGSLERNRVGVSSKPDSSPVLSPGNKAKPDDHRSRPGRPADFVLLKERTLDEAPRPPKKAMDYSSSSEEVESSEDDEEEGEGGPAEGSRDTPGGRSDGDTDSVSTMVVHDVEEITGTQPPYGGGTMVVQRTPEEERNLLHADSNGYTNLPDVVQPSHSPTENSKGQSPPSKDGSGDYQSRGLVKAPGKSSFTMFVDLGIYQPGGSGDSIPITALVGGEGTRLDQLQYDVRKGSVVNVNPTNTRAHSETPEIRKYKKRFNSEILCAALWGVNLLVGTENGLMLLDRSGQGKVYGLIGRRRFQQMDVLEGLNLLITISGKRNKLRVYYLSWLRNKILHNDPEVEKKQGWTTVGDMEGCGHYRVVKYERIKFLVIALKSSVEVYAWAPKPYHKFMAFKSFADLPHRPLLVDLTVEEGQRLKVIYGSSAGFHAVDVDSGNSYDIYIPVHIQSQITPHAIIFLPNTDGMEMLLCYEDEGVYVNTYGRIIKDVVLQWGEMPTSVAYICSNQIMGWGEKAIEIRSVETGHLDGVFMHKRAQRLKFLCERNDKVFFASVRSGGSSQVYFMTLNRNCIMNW

[5] = target: Misshapen-like kinase 1 (Homo sapiens) (UniProt Q8N4C8); conditions: at 1 µM
[6] = target: T1, Serine/threonine-protein kinase 4 (Homo sapiens) (UniProt Q13043); conditions: at 0.1 µM
T1 sequence (whole entry): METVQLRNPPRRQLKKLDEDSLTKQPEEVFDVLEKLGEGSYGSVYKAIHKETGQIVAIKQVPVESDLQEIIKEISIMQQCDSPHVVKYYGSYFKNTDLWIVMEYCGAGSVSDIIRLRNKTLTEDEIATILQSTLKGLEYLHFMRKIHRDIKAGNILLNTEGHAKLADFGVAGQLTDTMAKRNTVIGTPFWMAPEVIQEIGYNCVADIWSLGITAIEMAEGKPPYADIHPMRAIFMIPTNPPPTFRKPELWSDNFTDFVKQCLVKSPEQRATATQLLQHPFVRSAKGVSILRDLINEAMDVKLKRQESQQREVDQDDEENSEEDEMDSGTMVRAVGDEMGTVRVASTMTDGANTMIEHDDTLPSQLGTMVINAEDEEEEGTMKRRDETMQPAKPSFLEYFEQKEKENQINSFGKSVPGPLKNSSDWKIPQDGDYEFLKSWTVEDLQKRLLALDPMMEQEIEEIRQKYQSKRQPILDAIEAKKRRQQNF

[7] = target: T1, Serine/threonine-protein kinase 4 (Homo sapiens); conditions: at 1 µM
[8] = target: T2, Serine/threonine-protein kinase 3 (Homo sapiens) (UniProt Q13188); conditions: at 0.1 µM
T2 sequence (whole entry): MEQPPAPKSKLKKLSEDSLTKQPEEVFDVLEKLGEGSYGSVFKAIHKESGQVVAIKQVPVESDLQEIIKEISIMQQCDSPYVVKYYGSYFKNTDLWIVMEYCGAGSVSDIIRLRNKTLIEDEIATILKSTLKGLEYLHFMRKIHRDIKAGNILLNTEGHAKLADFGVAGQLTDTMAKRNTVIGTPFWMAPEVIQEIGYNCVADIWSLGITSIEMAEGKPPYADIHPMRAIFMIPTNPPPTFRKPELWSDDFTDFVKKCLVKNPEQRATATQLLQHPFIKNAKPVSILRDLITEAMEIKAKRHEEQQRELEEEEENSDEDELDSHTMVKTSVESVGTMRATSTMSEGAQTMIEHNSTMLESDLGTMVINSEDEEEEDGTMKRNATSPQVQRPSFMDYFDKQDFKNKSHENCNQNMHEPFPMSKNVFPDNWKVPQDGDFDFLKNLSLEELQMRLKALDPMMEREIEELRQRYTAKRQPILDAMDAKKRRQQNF

[9] = target: T2, Serine/threonine-protein kinase 3 (Homo sapiens); conditions: at 1 µM
[10] = target: Serine/threonine-protein kinase 26 (Homo sapiens) (UniProt Q9P289); conditions: at 0.1 µM
Chain of Serine/threonine-protein kinase 26 (Homo sapiens) (Q9P289 2-416 limits assumed): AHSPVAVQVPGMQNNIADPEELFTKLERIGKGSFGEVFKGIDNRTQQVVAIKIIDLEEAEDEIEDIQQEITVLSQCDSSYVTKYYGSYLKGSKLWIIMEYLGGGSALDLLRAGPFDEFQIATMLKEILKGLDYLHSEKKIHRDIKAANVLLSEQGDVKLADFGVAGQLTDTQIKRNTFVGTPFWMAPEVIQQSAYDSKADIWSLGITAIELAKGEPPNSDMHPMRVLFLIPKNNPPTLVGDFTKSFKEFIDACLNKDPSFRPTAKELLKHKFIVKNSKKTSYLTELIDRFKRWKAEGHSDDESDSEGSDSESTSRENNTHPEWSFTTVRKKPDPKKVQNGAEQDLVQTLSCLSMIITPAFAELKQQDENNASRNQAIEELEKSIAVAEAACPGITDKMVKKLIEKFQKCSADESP

[11] = target: Serine/threonine-protein kinase 26 (Homo sapiens) (UniProt Q9P289); conditions: at 1 µM
[12] = target: Serine/threonine-protein kinase PAK 1 (Homo sapiens) (UniProt Q13153); conditions: at 0.1 µM
Chain of Serine/threonine-protein kinase PAK 1 (Homo sapiens) (Q13153 whole entry): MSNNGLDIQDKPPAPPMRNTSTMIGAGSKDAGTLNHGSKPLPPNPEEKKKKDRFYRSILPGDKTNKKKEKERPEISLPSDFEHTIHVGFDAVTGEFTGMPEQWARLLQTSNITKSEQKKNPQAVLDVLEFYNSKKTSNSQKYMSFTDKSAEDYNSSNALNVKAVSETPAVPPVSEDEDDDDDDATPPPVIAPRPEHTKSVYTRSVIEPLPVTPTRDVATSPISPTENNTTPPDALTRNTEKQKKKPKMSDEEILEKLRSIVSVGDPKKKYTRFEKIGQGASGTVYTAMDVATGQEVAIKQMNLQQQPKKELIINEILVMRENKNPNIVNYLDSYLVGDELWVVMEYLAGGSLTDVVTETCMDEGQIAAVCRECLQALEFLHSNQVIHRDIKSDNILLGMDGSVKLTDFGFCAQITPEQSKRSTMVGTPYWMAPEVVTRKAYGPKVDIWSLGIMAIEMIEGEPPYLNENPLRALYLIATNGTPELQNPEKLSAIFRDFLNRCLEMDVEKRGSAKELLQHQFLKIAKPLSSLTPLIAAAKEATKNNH

[13] = target: Serine/threonine-protein kinase PAK 1 (Homo sapiens) (UniProt Q13153); conditions: at 1 µM
[14] = target: Serine/threonine-protein kinase PAK 2 (Homo sapiens) (UniProt Q13177); conditions: at 0.1 µM
Chain of Serine/threonine-protein kinase PAK 2 (Homo sapiens) (Q13177 whole entry): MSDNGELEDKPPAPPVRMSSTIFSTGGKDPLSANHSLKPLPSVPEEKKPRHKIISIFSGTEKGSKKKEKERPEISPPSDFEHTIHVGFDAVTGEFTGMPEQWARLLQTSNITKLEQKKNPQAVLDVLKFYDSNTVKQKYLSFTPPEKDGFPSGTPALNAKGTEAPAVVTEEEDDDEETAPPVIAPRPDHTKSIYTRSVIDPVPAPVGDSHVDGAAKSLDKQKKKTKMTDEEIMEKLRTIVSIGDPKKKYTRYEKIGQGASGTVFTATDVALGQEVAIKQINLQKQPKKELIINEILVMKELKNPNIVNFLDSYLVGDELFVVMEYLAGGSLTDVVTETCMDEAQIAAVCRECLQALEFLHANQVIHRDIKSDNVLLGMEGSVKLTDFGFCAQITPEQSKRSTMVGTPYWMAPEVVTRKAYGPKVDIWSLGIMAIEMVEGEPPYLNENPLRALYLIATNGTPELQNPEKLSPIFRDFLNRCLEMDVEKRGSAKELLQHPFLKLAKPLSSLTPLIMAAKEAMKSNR

[15] = target: Serine/threonine-protein kinase PAK 2 (Homo sapiens) (UniProt Q13177); conditions: at 1 µM
[16] = target: Serine/threonine-protein kinase PAK 3 (Homo sapiens) (UniProt O75914); conditions: at 0.1 µM
Chain of Serine/threonine-protein kinase PAK 3 (Homo sapiens) (O75914 whole entry, looked up): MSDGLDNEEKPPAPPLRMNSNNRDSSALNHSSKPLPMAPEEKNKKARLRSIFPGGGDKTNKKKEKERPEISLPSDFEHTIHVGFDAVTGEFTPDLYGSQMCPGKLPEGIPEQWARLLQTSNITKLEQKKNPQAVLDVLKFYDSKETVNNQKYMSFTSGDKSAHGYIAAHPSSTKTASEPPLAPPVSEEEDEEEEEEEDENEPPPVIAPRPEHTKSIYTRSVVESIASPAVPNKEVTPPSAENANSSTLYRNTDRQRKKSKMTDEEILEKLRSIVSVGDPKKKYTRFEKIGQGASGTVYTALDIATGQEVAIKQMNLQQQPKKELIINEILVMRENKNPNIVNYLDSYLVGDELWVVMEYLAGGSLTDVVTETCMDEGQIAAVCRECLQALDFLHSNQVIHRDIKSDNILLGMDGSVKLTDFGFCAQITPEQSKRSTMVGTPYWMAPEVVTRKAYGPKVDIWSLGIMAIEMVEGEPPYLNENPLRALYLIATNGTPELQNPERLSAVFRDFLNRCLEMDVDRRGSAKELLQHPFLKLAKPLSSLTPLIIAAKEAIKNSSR

[17] = target: Serine/threonine-protein kinase PAK 3 (Homo sapiens) (UniProt O75914); conditions: at 1 µM
[18] = target: Serine/threonine-protein kinase PAK 5 (Homo sapiens) (UniProt Q9P286); conditions: at 0.1 µM
Chain of Serine/threonine-protein kinase PAK 5 (Homo sapiens) (Q9P286 whole entry, looked up): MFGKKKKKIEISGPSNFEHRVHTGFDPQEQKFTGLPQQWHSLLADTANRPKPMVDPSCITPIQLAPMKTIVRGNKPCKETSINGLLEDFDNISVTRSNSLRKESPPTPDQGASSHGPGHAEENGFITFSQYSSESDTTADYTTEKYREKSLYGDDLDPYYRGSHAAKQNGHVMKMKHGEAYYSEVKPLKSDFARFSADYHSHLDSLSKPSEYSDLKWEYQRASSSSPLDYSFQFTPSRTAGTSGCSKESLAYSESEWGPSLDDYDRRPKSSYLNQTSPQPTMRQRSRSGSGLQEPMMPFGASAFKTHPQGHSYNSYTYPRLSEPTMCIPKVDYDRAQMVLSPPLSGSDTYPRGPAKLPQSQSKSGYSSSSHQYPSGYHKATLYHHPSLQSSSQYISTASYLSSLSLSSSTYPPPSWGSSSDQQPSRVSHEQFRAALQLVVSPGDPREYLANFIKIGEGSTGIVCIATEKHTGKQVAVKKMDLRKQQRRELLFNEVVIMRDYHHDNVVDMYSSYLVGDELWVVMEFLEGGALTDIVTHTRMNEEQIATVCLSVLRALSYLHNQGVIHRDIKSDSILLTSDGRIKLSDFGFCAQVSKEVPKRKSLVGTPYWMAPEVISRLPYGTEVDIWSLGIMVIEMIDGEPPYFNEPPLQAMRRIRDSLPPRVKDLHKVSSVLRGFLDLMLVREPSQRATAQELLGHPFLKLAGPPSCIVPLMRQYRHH

[19] = target: Serine/threonine-protein kinase PAK 5 (Homo sapiens) (UniProt Q9P286); conditions: at 1 µM
[20] = target: Serine/threonine-protein kinase PAK 6 (Homo sapiens) (UniProt Q9NQU5); conditions: at 0.1 µM;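 further: mean PAK6 inhibition reported from the GSK PKIS screen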
Chain of Serine/threonine-protein kinase PAK 6 (Homo sapiens) (Q9NQU5 whole entry, looked up): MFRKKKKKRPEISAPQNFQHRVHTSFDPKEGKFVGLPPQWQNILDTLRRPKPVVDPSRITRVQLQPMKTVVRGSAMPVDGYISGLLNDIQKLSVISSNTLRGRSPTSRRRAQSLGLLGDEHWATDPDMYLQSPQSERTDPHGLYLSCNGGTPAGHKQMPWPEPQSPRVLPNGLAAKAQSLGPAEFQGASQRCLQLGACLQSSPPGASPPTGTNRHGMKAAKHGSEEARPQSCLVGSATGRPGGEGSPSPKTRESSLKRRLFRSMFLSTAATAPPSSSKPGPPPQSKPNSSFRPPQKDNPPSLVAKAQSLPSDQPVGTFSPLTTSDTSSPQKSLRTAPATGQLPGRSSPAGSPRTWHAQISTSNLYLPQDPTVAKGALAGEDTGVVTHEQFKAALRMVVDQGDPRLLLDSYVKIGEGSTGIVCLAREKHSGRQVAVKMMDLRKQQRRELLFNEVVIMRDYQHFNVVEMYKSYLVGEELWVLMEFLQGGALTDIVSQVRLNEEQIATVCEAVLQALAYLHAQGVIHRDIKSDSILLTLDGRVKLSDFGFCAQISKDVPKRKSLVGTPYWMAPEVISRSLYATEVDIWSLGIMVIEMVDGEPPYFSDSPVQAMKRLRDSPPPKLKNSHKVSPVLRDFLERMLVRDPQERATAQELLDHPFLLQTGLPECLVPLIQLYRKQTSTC

Compound | inhibition [1] | inhibition [2] | inhibition [3] | inhibition [4] | inhibition [5] | inhibition [6] | inhibition [7] | inhibition [8] | inhibition [9] | inhibition [10] | inhibition [11] | inhibition [12] | inhibition [13] | inhibition [14] | inhibition [15] | inhibition [16] | inhibition [17] | inhibition [18] | inhibition [19] | inhibition [20]
NS(=O)(=O)c1ccc(Nc2ncc(-c3ccccc3)o2)cc1 | 58.6% | 2.3% | 2.12% | 8.89% | 41.9% | 6.4% | 10.2% | 7.3% | 8.38% | -1.93% | -2.5% | 4.04% | 7.88% | 2.52% | 1.78% | 4.23% | 5.19% | 8.88% | 9.45% | -1.35%
CCn1cc(-c2ccnc3[nH]ccc23)c(-c2cccc(NC(=O)Nc3ccc(OCc4ccccc4)cc3)c2)n1 | 27.8% | 0.08% | 1.59% | 3% | 30.9% | 1.36% | 1.63% | 2.37% | 2.77% | 0.67% | -5.19% | 0.97% | 0.73% | -0.8% | -0.35% | 1.3% | 1.28% | -1.74% | -3.66% | 5.15%
COc1ccc(-c2oc3ncnc(N)c3c2-c2ccc(NC(=O)Nc3cc(C(F)(F)F)ccc3F)cc2)cc1 | 10.1% | 6.74% | 7.26% | 6.56% | 6.71% | 12.5% | 19.3% | 12.7% | 18.3% | 0.51% | 0.01% | 6.65% | 5.48% | 3.2% | 3.66% | 4.72% | 4.39% | 16.8% | 0.17% | 2.23%
Nc1nc(-c2cccc(Cl)c2)c(-c2ccc3ncccc3n2)s1 | 60.1% | 5.85% | 5.35% | 10.7% | 46.9% | 5.29% | 7.53% | 5.84% | 7.74% | -1.9% | -1.1% | 6.12% | 6.28% | 2.17% | 1.78% | 3.01% | 6.05% | 1.62% | -3.64% | 3.19%
COc1ccc(CNC(=O)c2ccc(-c3cc(-c4nnc(C)o4)ccc3C)cc2)cc1 | 16.3% | 3.35% | 0.16% | 3.36% | 12.7% | 7.99% | 14.7% | 6.56% | 13.6% | 3.07% | 4.31% | 5.02% | 5.86% | 0.61% | 0.95% | 1.81% | 3.19% | 8.37% | 8.19% | 5.26%
Cc1ccc2c(-c3ccnc(Nc4ccccc4)n3)c(-c3ccc(F)cc3)nn2n1 | 62.1% | 4.55% | 10.8% | 9.04% | 50.7% | 6.19% | 5.86% | 8.21% | 5.67% | -1.05% | 0% | 3.46% | 6.67% | 2.41% | 1.9% | 3.55% | 4.22% | 8.15% | 2.93% | 1.48%
CN(C)CCOc1ccc(-c2nc(-c3ccncc3)c(-c3ccc4c(c3)CC/C4=N\O)[nH]2)cc1 | 47.2% | 4.37% | 3.23% | 8.74% | 37.3% | 4.67% | 6.56% | 4.63% | 4.58% | -1.19% | -0.6% | 4.61% | 9.24% | 2.66% | 2.42% | 3.85% | 4.82% | 7.4% | 7.07% | -7.61%
